Screening results (PubChem BioAssay)
MCF10A rerep = induces DNA re-replication in MCF 10a normal breast cells. MCF 10A DNA re-replication, Hoechst nuclear intensity, 48 h. Potency, µM (top dose mostly 46.1 µM), for the others: top-dose activity, positive = re-replication, usual class: activators. 350,000 compounds, 2.9% hits. AID 624296; note: % of control where 0% means no effect; nearly all actives have a fitted effect of over 50% in size
KB-3-1 tox = kills parental KB-3-1 adenocarcinoma cells. KB-3-1 viability, CellTiter-Glo ATP luminescence, 72 h. Potency, µM (highest dose often 46.1 µM), usual class: cytotoxic. 400,000 compounds, 1.4% hits. AID 1347075; note: % is set by controls: 0 for no effect and ±100 for the full control effect; nearly all actives have a fitted effect of over 60% in size
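Cytotoxicity in the drug-sensitive parental line KB-3-1 was scored as loss of CellTiter-Glo luminescence following 72 h incubation with compound. Values come from curve fitting of normalized concentration-response data.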
KB-V1 MDR tox = kills drug-selected multidrug resistant KB-V1 cells. KB-V1 MDR cells viability, CellTiter-Glo, 72 h. Potency, µM (titrated, usually from 46.1 µM), actives largely listed as cytotoxic. 400,000 compounds, 3.4% hits. AID 1347076; note: % is set by controls: 0 for no effect and ±100 for the full control effect; nearly all actives have a fitted effect of over 60% in size
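In this primary screen, KB-V1 cells overexpressing P-gp are incubated with library compounds (lowest to highest concentration) for 72 h at 37 degrees C before a luminescent ATP viability read.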
SW480 rerep = DNA re-replication induction in SW480 cells. SW480 DNA re-replication, Hoechst DNA content imaging, 48 h. 340,000 compounds, 1.8% hits. Potency, µM (titrated, usually from 46.1 µM), for the others: top-dose re-replication activation, hits mostly activators; note: % of control where 0% means no effect; nearly all actives have a fitted effect of over 55% in size
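Cells (250 per well) received 23 nL compound or DMSO by pin tool and were kept 48 hr at 37 C, 5% CO2. Nuclei were then stained with Hoechst for 40 min and scanned for DNA content.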
Gal4-VP16 FLuc = Gal4-VP16 reporter inhibition counter-screen; Drosophila S2 Gal4-VP16 UAS-luciferase, luminescence, 20 h; Potency, µM (titrated, usually from 53.6 µM), for inactives: at the highest dose activity, negative = inhibition, most hits filed as inhibitors; 310,000 compounds, 3.5% hits; AID 2546;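 note: Gal4-VP16 expression switched on by copper sulfate through the metallothionein promoter; % is set by controls: 0 for no effect and ±100 for the full control effect; nearly all actives have a fitted effect of over 50% in size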
RORgamma inh = ROR gamma (mouse) transcription inhibition; P51450; Drosophila S2 Gal4-RORgamma UAS-luciferase reporter, 20 h; Potency, µM (titrated, usually from 53.6 µM), for inactives: at the top dose activity change, negative = inhibition, usual class: inhibitors; 310,000 compounds, 5.4% hits; AID 2551; note: % is set by controls: 0 for no effect and ±100 for the full control effect; nearly all actives have a fitted effect of over 60% in size
Target sequence (P51450 whole entry, looked up, the tested form may be a part): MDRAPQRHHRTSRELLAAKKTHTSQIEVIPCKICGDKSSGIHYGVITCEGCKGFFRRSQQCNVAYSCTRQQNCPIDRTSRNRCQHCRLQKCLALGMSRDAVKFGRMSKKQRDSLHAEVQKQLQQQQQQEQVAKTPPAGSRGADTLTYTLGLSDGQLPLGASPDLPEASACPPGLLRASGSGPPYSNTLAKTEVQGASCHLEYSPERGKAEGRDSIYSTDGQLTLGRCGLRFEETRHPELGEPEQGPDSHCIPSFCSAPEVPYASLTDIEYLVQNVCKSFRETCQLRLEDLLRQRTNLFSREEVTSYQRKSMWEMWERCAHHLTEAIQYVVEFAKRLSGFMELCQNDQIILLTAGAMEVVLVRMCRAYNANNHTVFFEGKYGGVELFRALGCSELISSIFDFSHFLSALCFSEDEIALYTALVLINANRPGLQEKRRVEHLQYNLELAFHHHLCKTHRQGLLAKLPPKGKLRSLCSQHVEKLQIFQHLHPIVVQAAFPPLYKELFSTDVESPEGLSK
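ROR gamma transcriptional activity was tracked as Gal4-UAS luciferase output in stably transfected Drosophila Schneider cells, with compound added 1 hr before 700 uM copper sulfate induction and a 20 hr ambient-temperature incubation.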
Active calls of the source: *; i = inactive; u = inconclusive; x = not tested or not shown; ! = not confirmed by another sample; [ ] = dose if it differs, or a comment. Compounds with a hit are over-represented: about 10% of the library has one in this group of screens. Calls come from the whole dose curve; as a rule, active = well fitted curve in the direction sought with a large enough effect; inconclusive = small, poorly fitted or top-dose-only effect, or another doubt; inactive = no such curve, though single readings can be large; an effect the other way counts as inactive or inconclusive. Potency is the fitted concentration of half-maximal effect.

SMILES | MCF10A rerep | KB-3-1 tox | KB-V1 MDR tox | SW480 rerep | Gal4-VP16 FLuc | RORgamma inh
Oc1cccc(C=NNc2ccccn2)c1 | 2% | i | u | 0% | x | x
CCOC(=O)C[C@H]1c2ccccc2S(=O)(=O)N1Cc1ccc(Cl)cc1 | 18% | u | 16µM*! | -2% | x | x
Cc1cccc(C(=O)NNC2=C(C(=O)C(F)(F)F)CCC2)c1O | u | u | i | u | 10µM* | 6.3µM*
Cc1ccc2c(=O)c(C(=O)c3ccc(F)cc3)cn(CC(=O)NCc3ccccc3Cl)c2n1 | x | i | i | x | x | x
COc1ccccc1NC(=S)NCC1CCCO1 (centres undefined) | 1% | i | i | 20% | u | u
CCCCn1c(N)c(N(CC(C)C)C(=O)c2cnccn2)c(=O)[nH]c1=O | -3% | i | i | 18µM* | x | x
Cc1ccn2c(NCc3ccccc3)c(-c3cccs3)nc2c1 | u | i | u | 0% | u | 14µM*
Cc1nc(N2CCOCC2)c2c(C)c(C(=O)Nc3ccc(F)cc3Cl)sc2n1 | -5% | i | i | -4% | -7% | -5%
CCCOc1ccc(N)cc1N | u | i | i | u | u | 4.5µM*
N/C(=N/OCC(=O)Nc1cccc2ccccc12)c1nonc1N | 0% | i | 15µM* | -6% | 4% | 27%
CC1=NN(c2ccccc2)C(=O)C1N=Nc1ccccc1 (centres undefined) | 8% | i | u | -49% | -16% | u
COc1ccc(NC(=O)c2oc3ccccc3c2NC(=O)C23CC4CC(CC(C4)C2)C3)cc1 | x | i | i | x | x | x
CCOC(=O)c1cnc2ccc(C(=O)OC)cc2c1Nc1ccccc1CC | x | i | u | x | x | x
CCOC(=O)COc1cccc2c(=O)n(CC(=O)NCc3ccc4c(c3)OCO4)ccc12 | u | u | i | 7.3µM* | -10% | 44%
Cc1ccc2c(c1)C(=O)C(=O)N2CCCOc1ccccc1C | u | u | i | 30% | 2% | -4%
COc1ccc(OC)c(NC(=O)C2C3C=CC(C3)C2C(=O)NCc2cccnc2)c1 (centres undefined) | 10% | i | u | -6% | -1% | 34%
O=C(Nc1ccc(Cl)cn1)c1ccccc1[N+](=O)[O-] | u | u | u | 15µM* | 1% | 7%
COCC1=C2c3ccccc3[C@@H]3CNC(=O)C3(C(=O)OC)C[C@@H]2n2c(=O)n(-c3ccccc3)c(=O)n2C1 (some centres undefined) | x | x | x | x | 0% | 0%
Cc1cccc(-c2cc(C(=O)Nc3cccnc3)c3ccccc3n2)c1 | u | u | u | 0% | -3% | 14%
N#Cc1c(-c2ccccc2)cc(-c2ccccc2)nc1SCC(O)CS(=O)(=O)Cc1ccc(Cl)cc1 (centres undefined) | x | i | i | x | x | x
COc1ccc(CNc2nc(-c3ccccc3OC)nc3ccccc23)c(OC)c1 | x | x | x | x | u | 13µM*
Nc1nc(N)c2sc3nc4c(cc3c2n1)CCC4 | 0% | i | 21µM* | 0% | 0% | 2%
COc1cc(SC)ccc1C(=O)Nc1cc(C)c(OCC(=O)N2CCOCC2)c(C)c1 | 2% | i | u | 9% | -2% | 13%
CN(CC(=O)Nc1ccc(Cl)cc1)C(=O)CCc1nc2sc3c(c2c(=O)[nH]1)CCCC3 | 18µM* | i | i | u | x | x
Cc1nnc(-c2cccc(Br)c2)c2cn(-c3cccc(Br)c3)nc12 | u | u | 9.2µM* | -5% | 5% | 1%
SMILES | MCF10A rerep | KB-3-1 tox | KB-V1 MDR tox | SW480 rerep | Gal4-VP16 FLuc | RORgamma inh
Cc1ccccc1-n1c(-c2ccc(Cl)cc2)cnc1SCC(=O)NC1CCS(=O)(=O)C1 (centres undefined) | 10% | i | 18µM* | -2% | u | u
CCC/C=N/NC(=O)c1cc(Br)ccc1O | u | i | i | -31% | u | 11µM*
O=C(NCc1ccccn1)C(=O)Nc1nc(-c2ccccc2)cs1 | -3% | i | u | -2% | u | 10µM*
COc1cccc(CNC(=O)COC(=O)c2c(NC(C)=O)sc(C)c2C)c1 | 2% | i | u | 16µM* | x | x
COc1cccc(Nc2nc3cc(C)ccc3cc2C)c1 | x | i | i | x | x | x
CCN(CC)S(=O)(=O)c1cccc(C(=O)NCC(c2ccccc2)N(C)C)c1 (centres undefined) | u | i | u | -3% | 2% | 35%
O=C1CCc2cc(S(=O)(=O)NC(Cc3ccccc3)C(=O)NCC3CCCO3)ccc2N1 (centres undefined) | 1% | i | i | -3% | -13% | 7.9µM*
CC(=O)c1cccc(NC(=O)CCCN(C)S(=O)(=O)c2ccc(F)cc2)c1 | 2% | i | i | -5% | 0% | 9%
Fc1ccc(/C=C/c2nccc3ccccc23)cc1 | x | 18µM* | i | x | x | x
CCN1C(=O)/C(=C\N(C(C)=O)c2ccccc2)OC1=S | 4% | i | i | -5% | 10µM* | 7.9µM*
Nc1ccc(C(=O)N/N=C/c2cn(Cc3cccc(F)c3)c3ccccc23)cc1 | 14% | i | u | -9% | u | u
CN(C)CCCN1C(=O)c2cccc3c([N+](=O)[O-])ccc(c23)C1=O | 5.8µM* | 23µM* | u | 5.8µM* | 1.1µM* | 1.4µM*
Cc1cccc(CNc2ccnc(-c3ccccc3C(F)(F)F)n2)c1 | x | x | x | x | -3% | 10%
COc1cc2c(NC3CCN(C)CC3)nc(N3CCCN(C)CC3)nc2cc1OCCCCN | x | u | i | x | x | x
CCn1c(-c2sc(-c3ccccc3)nc2C)n[nH]c1=S | 12% | i | u | 14% | u | 3.5µM*
Nc1ncnc2c1nc(N1CCCCC1)n2[C@@H]1O[C@@H]2COP(=O)(O)O[C@H]2[C@H]1O | x | x | x | x | 0% | 4%
Cc1cccc(N2CCN(C(c3ccc(F)cc3)c3nnc(-c4ccccc4)o3)CC2)c1C (centres undefined) | x | i | u | x | x | x
O=C(N/N=C/c1ccccc1F)c1cc2c(ccc3ccccc32)o1 | -10% | i | i | 15% | u | u
Cn1c(Oc2ccc(Cl)cc2)c(C=O)c2ccccc21 | u | 21µM* | u | -1%[9.22 µM] | -2% | 17%
Cc1ccc(-c2cnn(-c3cccc(C(F)(F)F)c3)c2N)cc1 | 12% | i | 16µM* | 1% | -8% | 2%
Cc1cccc(N=C2CCCC2C(=O)Nc2cccc(C)c2C)c1C (centres undefined) | 2% | i | i | -5% | x | x
Cc1cc(NC(=O)OC(C)(C)C)c(-n2nnnc2C(C(=O)c2ccccc2)N2CCOCC2)cc1C (centres undefined) | x | i | i | x | x | x
